For some assays here: Entries with a potency or affinity are not part of this list.
Experiments:
Design in all cases: scale not given: direction of the effect not stated beside the values
[1] = target: Protein translocase subunit SecA (Escherichia coli (strain K12)) (UniProt P10408); assay: Assay to Identify E. coli SecA ATPase Inhibitors; assay type: functional; details: 30 µM
[2] = target: T1, Ubiquitin-activating enzyme e1, putative (Leishmania donovani (strain BPK282A1)) (UniProt E9BSI1); assay: Leishmania donovani Ubiquitin Activating Enzyme (LdE1); assay type: functional; details: 30 µM
T1 sequence (whole entry): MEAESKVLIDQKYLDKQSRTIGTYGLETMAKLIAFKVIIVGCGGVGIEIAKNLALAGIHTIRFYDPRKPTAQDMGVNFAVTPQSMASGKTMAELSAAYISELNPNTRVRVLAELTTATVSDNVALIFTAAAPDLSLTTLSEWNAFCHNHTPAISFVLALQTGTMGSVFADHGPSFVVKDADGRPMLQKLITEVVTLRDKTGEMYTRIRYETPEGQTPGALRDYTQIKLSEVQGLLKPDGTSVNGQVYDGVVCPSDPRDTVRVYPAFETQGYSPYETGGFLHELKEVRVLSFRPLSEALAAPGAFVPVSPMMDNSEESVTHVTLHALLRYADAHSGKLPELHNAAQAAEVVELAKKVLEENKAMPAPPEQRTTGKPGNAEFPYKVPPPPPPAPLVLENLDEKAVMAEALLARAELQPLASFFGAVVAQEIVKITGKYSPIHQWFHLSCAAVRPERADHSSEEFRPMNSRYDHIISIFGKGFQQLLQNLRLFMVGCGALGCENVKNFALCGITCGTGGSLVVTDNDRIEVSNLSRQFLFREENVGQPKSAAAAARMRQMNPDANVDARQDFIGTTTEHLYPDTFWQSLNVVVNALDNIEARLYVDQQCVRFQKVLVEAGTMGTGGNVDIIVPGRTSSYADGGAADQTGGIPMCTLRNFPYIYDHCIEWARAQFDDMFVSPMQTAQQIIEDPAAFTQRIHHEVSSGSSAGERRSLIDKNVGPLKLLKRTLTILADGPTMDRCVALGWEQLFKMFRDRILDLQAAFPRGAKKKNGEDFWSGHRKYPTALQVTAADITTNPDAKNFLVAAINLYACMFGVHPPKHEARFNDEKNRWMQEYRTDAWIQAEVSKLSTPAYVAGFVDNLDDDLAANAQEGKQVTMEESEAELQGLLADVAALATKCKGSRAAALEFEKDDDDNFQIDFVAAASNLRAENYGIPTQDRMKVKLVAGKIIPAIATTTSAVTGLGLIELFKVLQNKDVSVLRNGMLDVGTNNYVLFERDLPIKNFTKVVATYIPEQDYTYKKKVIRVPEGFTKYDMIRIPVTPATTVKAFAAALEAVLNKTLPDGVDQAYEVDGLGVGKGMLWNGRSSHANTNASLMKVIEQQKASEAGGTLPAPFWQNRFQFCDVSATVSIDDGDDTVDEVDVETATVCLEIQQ

[3] = target: AMP-activated protein kinase, AMPK (Homo sapiens) (UniProt P54646+O43741+P54619+Q9UGJ0+Q9Y478+Q13131+Q9UGI9); assay: AMP-dependent Kinase enzyme assay. An in vitro enzyme assay that detects ADP turnover that is directly proportional to AMPK activity. This uses naive AMPK that is activated during the assay with MK-8722; assay type: functional; details: 30 µM
[4] = target: Sialic acid-binding Ig-like lectin 9 (Homo sapiens) (UniProt Q9Y336); assay: Hs-Siglec9 ALPHAscreen SOP 20170721; details: 10 µM
Sialic acid-binding Ig-like lectin 9 (Homo sapiens), sequence (Q9Y336 whole entry): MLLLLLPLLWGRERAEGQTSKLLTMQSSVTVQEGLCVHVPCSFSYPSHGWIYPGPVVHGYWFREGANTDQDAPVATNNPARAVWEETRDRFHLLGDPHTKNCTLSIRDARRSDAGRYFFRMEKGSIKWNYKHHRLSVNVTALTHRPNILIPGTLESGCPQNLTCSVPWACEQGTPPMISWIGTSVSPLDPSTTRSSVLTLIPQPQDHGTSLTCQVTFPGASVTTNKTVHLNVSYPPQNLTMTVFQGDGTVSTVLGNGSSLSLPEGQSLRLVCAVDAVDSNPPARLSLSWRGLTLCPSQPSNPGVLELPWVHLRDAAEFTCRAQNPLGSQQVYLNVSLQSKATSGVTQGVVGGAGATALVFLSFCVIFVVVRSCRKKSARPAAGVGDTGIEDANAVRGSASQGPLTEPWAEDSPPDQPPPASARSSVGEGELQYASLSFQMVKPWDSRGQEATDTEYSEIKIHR

[5] = test system: Trypanosoma cruzi; assay: Trypanosoma cruzi phosphomannomutase and mannose-1-phosphate guanylyltransferase assay; assay type: functional; details: 10 µM
[6] = target: T2, Arginase-2, mitochondrial (Homo sapiens) (UniProt P78540); assay: in vitro enzyme assay to detect the production of urea directly proportional to the activity of Arginase II; assay type: functional; details: 33.3 µM; further: in the data most compounds retested in dose-response had high values
T2 sequence (whole entry): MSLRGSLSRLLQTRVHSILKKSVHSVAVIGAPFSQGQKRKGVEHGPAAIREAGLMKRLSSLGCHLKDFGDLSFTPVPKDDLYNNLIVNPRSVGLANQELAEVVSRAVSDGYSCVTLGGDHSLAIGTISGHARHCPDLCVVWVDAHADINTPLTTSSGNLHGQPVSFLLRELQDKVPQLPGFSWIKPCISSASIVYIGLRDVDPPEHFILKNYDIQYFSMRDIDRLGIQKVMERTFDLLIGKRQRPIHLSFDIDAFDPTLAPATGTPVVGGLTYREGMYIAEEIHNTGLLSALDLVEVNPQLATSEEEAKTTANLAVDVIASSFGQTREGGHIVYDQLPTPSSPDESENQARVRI

[7] = target: T3, Proteasome subunit beta (Trypanosoma cruzi) (UniProt O96673); assay: Trypanosoma cruzi proteasome chymotrypsin-like activity (TcProtChymo) assay.; further: in the data most compounds retested in dose-response had high values; assay type: functional; details: 9.37 µM
T3 sequence (whole entry): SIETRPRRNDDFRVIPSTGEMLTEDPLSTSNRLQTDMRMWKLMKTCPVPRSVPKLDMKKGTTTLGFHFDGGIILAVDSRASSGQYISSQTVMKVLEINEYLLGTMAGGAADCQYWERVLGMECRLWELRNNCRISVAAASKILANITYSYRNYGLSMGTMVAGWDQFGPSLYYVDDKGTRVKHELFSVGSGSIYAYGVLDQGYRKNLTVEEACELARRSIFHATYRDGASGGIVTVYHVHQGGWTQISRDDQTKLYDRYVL

[8] = species on record: Homo sapiens; assay: To identify inhibition of the IFN signalling (Jak-Stat) pathway via expression of an eGFP reporter gene under the control of an IFN-stimulated response element (ISRE) containing MxA promoter.; assay type: functional; details: 30 µM
[9] = target: T4, Tyrosyl-tRNA synthetase, putative (Trypanosoma cruzi (strain CL Brener)) (UniProt Q4DSP6); assay: Trypanosoma cruzi tyrosyl tRNA synthetase (TcYRS) _High Tyrosine SOP; assay type: functional; details: 30 µM; further: in the data most compounds retested in dose-response had high values
T4 sequence (whole entry): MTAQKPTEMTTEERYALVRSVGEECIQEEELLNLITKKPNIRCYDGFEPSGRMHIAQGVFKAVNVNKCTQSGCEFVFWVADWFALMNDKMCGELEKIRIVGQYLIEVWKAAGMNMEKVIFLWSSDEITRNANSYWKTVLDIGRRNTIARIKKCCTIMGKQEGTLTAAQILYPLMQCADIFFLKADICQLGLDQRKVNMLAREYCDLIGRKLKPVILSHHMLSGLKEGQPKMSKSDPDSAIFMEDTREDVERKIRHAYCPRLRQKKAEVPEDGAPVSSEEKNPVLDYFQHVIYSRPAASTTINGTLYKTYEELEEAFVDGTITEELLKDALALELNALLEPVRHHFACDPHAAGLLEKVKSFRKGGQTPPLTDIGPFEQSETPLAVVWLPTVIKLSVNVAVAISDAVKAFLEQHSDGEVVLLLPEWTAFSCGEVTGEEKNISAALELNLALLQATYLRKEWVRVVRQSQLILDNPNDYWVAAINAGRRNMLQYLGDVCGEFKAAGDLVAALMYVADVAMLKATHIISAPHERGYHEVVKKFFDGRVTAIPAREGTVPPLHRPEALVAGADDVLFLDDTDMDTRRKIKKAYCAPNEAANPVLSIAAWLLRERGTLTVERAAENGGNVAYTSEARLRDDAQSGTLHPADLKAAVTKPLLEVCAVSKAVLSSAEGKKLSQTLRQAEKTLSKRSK

[10] = target: T4, Tyrosyl-tRNA synthetase, putative (Trypanosoma cruzi (strain CL Brener)); assay: Trypanosoma cruzi tyrosyl tRNA synthetase (TcYRS) SOP; assay type: functional; details: 30 µM
[11] = target: Chromo domain-containing protein 1 (Saccharomyces cerevisiae (strain ATCC 204508 / S288c) (Baker's yeast)) (UniProt P32657); assay: ScCHD-1 Enzyme Inhibition Assay; assay type: functional; details: 30 µM; further: in the data most compounds retested in dose-response had high values
Chromo domain-containing protein 1 (Saccharomyces cerevisiae (strain ATCC 204508 / S288c) (Baker's yeast)), sequence (P32657 whole entry, the tested form may be a part): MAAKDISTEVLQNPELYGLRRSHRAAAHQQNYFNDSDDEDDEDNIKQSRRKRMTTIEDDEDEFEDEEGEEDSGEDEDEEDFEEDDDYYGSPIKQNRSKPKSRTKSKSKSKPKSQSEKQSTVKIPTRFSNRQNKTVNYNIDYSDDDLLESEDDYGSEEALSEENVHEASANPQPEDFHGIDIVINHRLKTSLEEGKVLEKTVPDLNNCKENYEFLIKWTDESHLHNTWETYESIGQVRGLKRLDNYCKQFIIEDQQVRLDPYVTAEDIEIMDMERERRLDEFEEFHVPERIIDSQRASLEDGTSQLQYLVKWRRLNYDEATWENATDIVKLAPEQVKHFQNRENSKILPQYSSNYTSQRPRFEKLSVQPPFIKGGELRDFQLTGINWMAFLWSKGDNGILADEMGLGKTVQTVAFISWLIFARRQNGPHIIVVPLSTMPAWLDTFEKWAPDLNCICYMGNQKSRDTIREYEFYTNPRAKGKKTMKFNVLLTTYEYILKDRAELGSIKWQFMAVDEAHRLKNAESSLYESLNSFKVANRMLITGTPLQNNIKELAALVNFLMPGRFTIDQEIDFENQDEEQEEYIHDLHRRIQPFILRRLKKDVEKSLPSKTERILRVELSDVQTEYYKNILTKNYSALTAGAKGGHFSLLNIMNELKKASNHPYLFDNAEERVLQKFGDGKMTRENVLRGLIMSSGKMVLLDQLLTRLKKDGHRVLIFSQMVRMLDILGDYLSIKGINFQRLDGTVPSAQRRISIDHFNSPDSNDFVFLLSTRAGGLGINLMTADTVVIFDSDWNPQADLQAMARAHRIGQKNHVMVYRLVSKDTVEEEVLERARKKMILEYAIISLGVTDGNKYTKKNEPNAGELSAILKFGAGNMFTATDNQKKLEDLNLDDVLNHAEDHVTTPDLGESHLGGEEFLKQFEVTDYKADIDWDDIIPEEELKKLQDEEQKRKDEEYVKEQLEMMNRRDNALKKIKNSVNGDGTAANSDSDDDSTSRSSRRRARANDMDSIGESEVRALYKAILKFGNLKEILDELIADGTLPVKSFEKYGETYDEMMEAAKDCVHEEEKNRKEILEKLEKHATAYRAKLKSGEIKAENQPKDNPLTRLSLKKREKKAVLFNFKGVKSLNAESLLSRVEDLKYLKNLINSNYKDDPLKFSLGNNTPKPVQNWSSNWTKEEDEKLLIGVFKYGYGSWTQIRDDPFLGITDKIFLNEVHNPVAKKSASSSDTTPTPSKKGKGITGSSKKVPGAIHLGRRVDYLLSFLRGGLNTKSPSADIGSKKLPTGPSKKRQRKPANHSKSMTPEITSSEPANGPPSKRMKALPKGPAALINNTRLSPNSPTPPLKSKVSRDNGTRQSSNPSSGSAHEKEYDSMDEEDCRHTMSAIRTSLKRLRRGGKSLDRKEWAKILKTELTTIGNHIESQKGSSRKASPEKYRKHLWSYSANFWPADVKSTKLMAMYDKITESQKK

Protein translocase subunit SecA (Escherichia coli (strain K12)), sequence (P10408 whole entry): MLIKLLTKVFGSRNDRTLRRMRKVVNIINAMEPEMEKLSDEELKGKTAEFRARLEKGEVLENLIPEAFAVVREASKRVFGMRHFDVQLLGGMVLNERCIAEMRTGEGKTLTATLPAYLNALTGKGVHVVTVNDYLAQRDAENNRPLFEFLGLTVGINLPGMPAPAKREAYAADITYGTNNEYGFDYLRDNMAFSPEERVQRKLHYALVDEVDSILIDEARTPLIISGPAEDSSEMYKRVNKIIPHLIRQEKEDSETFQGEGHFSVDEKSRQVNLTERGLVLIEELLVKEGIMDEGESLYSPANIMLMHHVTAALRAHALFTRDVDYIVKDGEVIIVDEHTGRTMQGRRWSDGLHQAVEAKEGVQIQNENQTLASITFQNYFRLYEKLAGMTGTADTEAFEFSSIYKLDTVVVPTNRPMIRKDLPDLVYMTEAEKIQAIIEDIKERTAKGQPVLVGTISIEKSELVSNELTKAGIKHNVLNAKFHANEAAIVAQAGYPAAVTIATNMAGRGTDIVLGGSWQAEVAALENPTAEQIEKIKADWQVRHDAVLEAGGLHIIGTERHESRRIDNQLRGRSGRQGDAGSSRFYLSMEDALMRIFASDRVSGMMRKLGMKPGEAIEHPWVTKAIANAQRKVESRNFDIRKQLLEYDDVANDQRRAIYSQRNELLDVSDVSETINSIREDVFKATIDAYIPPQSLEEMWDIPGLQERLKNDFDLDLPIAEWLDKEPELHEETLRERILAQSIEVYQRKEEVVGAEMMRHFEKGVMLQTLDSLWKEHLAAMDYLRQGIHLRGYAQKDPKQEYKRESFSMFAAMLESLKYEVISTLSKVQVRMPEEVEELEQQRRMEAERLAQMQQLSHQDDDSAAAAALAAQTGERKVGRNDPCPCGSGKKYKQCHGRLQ

SMILES	Percent Effect [1] [%]	Percent Effect [2] [%]	Percent Effect [3] [%]	Percent Effect [4] [%]	Percent Effect [5] [%]	Percent Effect [6] [%]	Percent Effect [7] [%]	Percent Effect [8] [%]	Percent Effect [9] [%]	Percent Effect [10] [%]	Percent Effect [11] [%]
CN(C)C(CNS(=O)(=O)c1ccc(F)cc1F)c1cccn1C (stereo unspecified)	-6.84	8.22	2.21	-1	-4.9	2.73	10.8	13.6	4.3	12.5	-4.19
CC(C)C1CN(C(=O)c2ccc(C(N)=O)cc2)CCS1 (stereo unspecified)	-4.2	5.2	1.75	3.92	-6.2	-4.14	6.49	6.03	2.15	6.17	0.585
N#Cc1ccccc1CN1CCCCC1Cn1cncn1 (stereo unspecified)	-0.27	13.5	-13.3	-8.54	-5.38	0	-0.54	15.9	9.36	13.6	-5.63
Cc1ccc(N2CCCc3sc(C(=O)NCc4cccnc4)nc32)nn1	-3.86	-8.22	-0.787	3.77	7.54	-7.19	5.39	-8.08	1.04	6.17	-2.84
COc1ccc2cc(C3CN(C(=O)C4CCOCC4)CCO3)ccc2c1 (stereo unspecified)	-3.12	2.7	1.82	0.48	1.93	2.38	9.31	-4.85	4.76	12.2	-2.89
COCCOc1ccccc1C(=O)N1CCCCC1c1nccs1 (stereo unspecified)	-5.08	5.41	-31.5	16.3	7.45	-2.81	2.52	-0.874	4.43	11.1	-14.3
CC(C)(C)OC(=O)N1CCN(C(=O)c2sccc2C2CC2)CC1	-1.99	8.86	5.24	1.31	-2.56	9.25	6.17	-13.8	3.12	5.06	-5.68
CCN1CCC(NC(=O)CN2CCCC2Cn2nc(C)cc2C)CC1 (stereo unspecified)	-3.31	2.7	-2.56	6.76	-3.3	-5.61	-0.54	3.04	4.43	1.24	0.399
CC(=O)Nc1nc(C(=O)NC(C)c2ccc(F)cc2)cs1 (stereo unspecified)	-2.72	15.6	16.6	-7.49	6.76	-9.05	11.1	-15.4	8.57	21.2	-24.3
COc1ccc(CN(C)CC2CCCN2c2cccnn2)cc1F (stereo unspecified)	1.17	15.6	13.3	-7.91	-2.25	-7.79	13.8	18.7	7.62	18.8	-22.1
O=C(C1=CCCC1)N1C[C@H](Oc2cccnc2)[C@H]2OCCC[C@H]21	1.45	5.41	3.36	-3.91	-0.977	-2.08	3.47	7.05	92.1	3.66	-17.8
Cc1cnn(CC2CN(Cc3nc4ccccc4nc3C)CCO2)c1 (stereo unspecified)	-4.61	2.6	-4.31	-1.3	6.56	-4	7.52	-8.59	9.52	14.1	-22.4
CC1CCN(CCNC(=O)C2CCN(S(N)(=O)=O)CC2)CC1	-1.93	9.72	-5.79	-4.04	-3.4	1.77	10	3.48	2.1	5.13	-2.96
Cc1nc(O)cc(C2CCN(Cc3cccc(F)c3F)C2)n1 (stereo unspecified)	-5.61	20.3	-0.666	-0.896	1.19	-3.94	9.83	2.45	2.15	16.9	-14.2
COc1ccc(CN2CCc3ncnc(OC(C)C)c3CC2)cc1	2.24	10.7	7.06	-5.75	-6.37	-53.9	16.2	19	-14.6	0	-4.41
CNS(=O)(=O)c1ccc(C(=O)N2CCCC2c2ccccc2)o1 (stereo unspecified)	-6.62	13.2	2.8	2.47	2.15	-3.6	-2.96	-6.57	6.4	18.5	1

Reference: ChEMBL document CHEMBL3988442, “University of Dundee, Small-Polar-MMV Screening Library” (2021)
